Only some compounds are listed: those with a hit (about 2.4% of all), similar ones and a draw of the others.
D2 ag-1 = activates the human D2 dopamine receptor; 340,000 tested, 0.53% active; activation, % at 2 µM; HEK293 T-REx D2 cells, calcium flux agonist mode; P14416;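 active = activation over 3 SD above normal in the single-dose calcium agonist read, cut at about 30% in these data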; note: 0% is about no effect
Target sequence (P14416 whole entry, looked up): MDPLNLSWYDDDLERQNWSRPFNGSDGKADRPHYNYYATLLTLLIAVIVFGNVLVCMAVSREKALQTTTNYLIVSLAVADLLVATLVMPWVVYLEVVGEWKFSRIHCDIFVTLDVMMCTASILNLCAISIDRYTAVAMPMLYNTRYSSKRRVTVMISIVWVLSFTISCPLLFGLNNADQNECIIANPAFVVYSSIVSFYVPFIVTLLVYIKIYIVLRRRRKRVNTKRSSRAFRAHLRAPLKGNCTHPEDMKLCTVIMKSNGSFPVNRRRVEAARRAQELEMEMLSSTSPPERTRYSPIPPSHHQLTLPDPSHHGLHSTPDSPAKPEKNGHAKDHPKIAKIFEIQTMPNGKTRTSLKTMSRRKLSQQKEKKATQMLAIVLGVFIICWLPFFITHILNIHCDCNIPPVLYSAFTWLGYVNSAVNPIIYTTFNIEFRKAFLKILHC
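Calcium-flux readout, 1 cycle/sec over 180 s following compound pin transfer, in inducible HEK293 Trex D2 cells (force-coupled); dopamine controls included. Positive calcium responses during this window marked compounds as potential agonists.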
D2 PAM-1 = positive allosteric modulators of human D2 dopamine receptor; DiscoveRx D2 beta-arrestin cells, luminescence, 90 min; 100% = 57 uM dopamine signal; potentiation, % (concentration not given with the values); 360,000 tested, 0.23% active; AID 624464; in the data active = potentiation above about 50%
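PathHunter beta-arrestin assay in DiscoveRx D2 cells. Compounds were added with an EC20 of dopamine (50 nM final) for 90 min at 37 deg C. Luminescence was read 1 h after detection reagent, with 57 uM dopamine as the EC100 control.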
D2 PAM-2 = D2 dopamine receptor (human) potentiation; P14416; HEK293 T-REx D2, calcium flux, EC20 dopamine potentiation; potentiation, % at 10 µM; 340,000 tested, 0.34% active;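 active = potentiation over 3 SD above the plate norm, cut at about 30% in these data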; note: 0% is about no effect
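Tetracycline-induced HEK293 T-REx cells force-coupled to calcium signalling expressed D2; compounds were pin-added after a 10 s baseline, read kinetically 180 s, then an EC20 dopamine challenge followed with a further 180 s calcium read.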
D2 antagonist = antagonists of human D2 dopamine receptor. inhibition, % at 10 µM. HEK293 TREx D2 cells, calcium flux, dopamine EC80. 340,000 tested, 2% active. P14416; in the data active = inhibition above about 30%; inactive = below that, where a call was filed; note: 0% is about no effect
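Read-out: kinetic calcium fluorescence (1 cycle/s) in inducible HEK293 T-REx D2 cells after an EC80 dopamine addition that followed 180 s compound preincubation. Loss of the dopamine response indicates antagonism.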
D2 ag-2 = activates the human D2 dopamine receptor; P14416; DiscoveRx PathHunter D2 beta-arrestin, luminescence, 90 min; 100% = 57 uM dopamine signal; activation, % (no concentration beside the values); 360,000 tested, 0.084% active; AID 624465; in the data active = activation above about 40%
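Agonist mode: compounds alone added to overnight-plated D2 PathHunter cells for 90 min at 37 C, with 57 uM final dopamine (EC100) defining full response. Beta-arrestin recruitment detected by chemiluminescent reagent, read after 1 h at ambient temperature.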
Active calls of the source: *; ? = inconclusive; / = no result given.

SMILES	D2 ag-1	D2 PAM-1	D2 PAM-2	D2 antagonist	D2 ag-2
Cc1[nH]c2ccccc2c1C(c1ccncc1)N1CCN(c2ccccn2)CC1 (stereo not drawn)	35*	3	-21	15	0
O=C(C1COc2ccccc2O1)N1CCCCC1 (stereo not drawn)	-1	-2	0	51*	-1
COc1ccc(OC)c(NC(=O)C(NS(=O)(=O)c2ccc3c(c2)CCCC(=O)N3)C(C)C)c1 (stereo not drawn)	0	/	2	/	/
Cn1c(CN2CCCC2)c(C#N)c2ccccc21	-2	-19	-27	83*	-4
Cc1cccc(C(=O)N2CCCC(N3CCN(c4cccc(Cl)c4)CC3)C2)n1 (stereo not drawn)	0	-20	3	4	1
Cc1onc(C(=O)Nc2sc3c(c2C#N)CCCC3)c1[N+](=O)[O-]	37*	-1	-31	-3	-1
c1ccc(-c2nc3nonc3nc2-c2ccccc2)cc1	1	74*	12	41*	?
O=C(CCN1CCC(c2ccccc2)C1)c1ccccc1 (stereo not drawn)	/	-17	/	/	0
CC1CCCCC12NC(=O)N(CC(=O)Nc1nccs1)C2=O (stereo not drawn)	/	-1	/	/	1
O=C(Nc1ccccc1N1CCOCC1)c1cccc(NS(=O)(=O)c2ccc(F)c(F)c2)c1	-1	3	-18	48*	12
COc1ccc(N2CC(NC(=O)C3CCCC3)CC2=O)cc1 (stereo not drawn)	-2	/	/	/	/
CC(Oc1ccc(F)cc1)C(=O)Nc1cc(S(=O)(=O)N2CCCCC2)ccc1N1CCOCC1 (stereo not drawn)	0	3	2	37*	0
Cc1ccc(C(=O)CCC(=O)OCC(=O)N2c3ccccc3NC(=O)C2(C)C)cc1	/	-18	/	/	-1
Cc1ccc(-n2c(SCC(=O)N3CCC(C)CC3)nc3c([nH]c4ccccc43)c2=O)cc1	-2	/	16	/	/
CCOc1cc(C(=O)NCc2ccc3c(c2)CCN3C(=O)c2ccc(F)cc2)cc(OCC)c1OCC	1	/	6	/	/
CCc1nn2c(=O)cc(COC(=O)c3ccccc3)nc2s1	0	/	-8	/	/
CN1CCc2c(sc(/N=C/c3c[nH]c4ccccc34)c2C(N)=O)C1	1	-17	-9	13	-4
CC(=O)N1CCCc2cc(S(=O)(=O)N3CCC(C(=O)NCc4ccccc4)CC3)ccc21	1	/	5	/	/
CON/C=C(\C=Nc1ccccc1)c1ncc(C(F)(F)F)cc1Cl	1	-8	34*	-4	-1
Cc1ccccc1NC(=O)Cn1c(=O)n(CCc2ccccc2)c(=O)c2sc3ccccc3c21	-1	/	1	/	/
O=C(COC(=O)C1=COCCO1)NCc1ccc(Cl)cc1Cl	/	-15	/	/	-2
CCCCC12CN3CC(C)(CN(C1)C3c1c[nH]c3ccccc13)C2=O (stereo not drawn)	5	/	3	/	/
COc1ccc(C/C(N)=N/OC(=O)c2cccc([N+](=O)[O-])c2)cc1	-1	51*	9	-11	10
COc1cccc(-c2cc(C(F)(F)F)n3ncc(C(=O)N4CCc5ccccc5C4)c3n2)c1	-2	-3	5	50*	-6
CN(Cc1ccccc1)CC(O)COc1ccc(CNCCCOc2cccnc2)cc1 (stereo not drawn)	0	-30	-15	26	1
SMILES	D2 ag-1	D2 PAM-1	D2 PAM-2	D2 antagonist	D2 ag-2
Cc1[nH]c2c(C)cccc2c1CCNC(=O)c1ccc2c(c1[N+](=O)[O-])C(=O)c1ccccc1C2=O	0	93*	-7	-5	?
CCn1c(COc2ccccc2)nnc1SCC(=O)Nc1cc(OC)ccc1OC	/	-3	/	/	-1
S=C(Nc1ccccc1)NC1CCN(Cc2ccccc2)CC1	1	-39	-27	92*	-4
COc1ccccc1OCC(O)CN1CCN(C(=O)c2ccccc2)CC1 (stereo not drawn)	33*	-27	-12	3	-3
Cc1ccc(C(=O)NCC(=O)OC(C)C(=O)Nc2ccc(N(C)C)cc2)s1 (stereo not drawn)	0	0	-13	-5	-1
COc1ccc(S(=O)(=O)NCC2(N3CCOCC3)CCCCC2)cc1OC	0	-61	9	1	-3
CC(C)NS(=O)(=O)c1ccc(OCC(=O)N2CCCC2)cc1	/	-17	-8	/	0
COc1ccc(Nc2ncc3c(n2)CCN(Cc2cc(Br)cs2)C3)c(OC)c1	-1	/	-1	/	/
CCOC(=O)c1ccc(NC(=O)CC2C(=O)N(c3ccc(F)cc3)C(=O)N2Cc2ccc3c(c2)OCO3)cc1 (stereo not drawn)	0	/	-14	/	/
COc1ccc(C2C(O)C(c3c[nH]c4ccccc34)=NN2C(=O)CCl)cc1 (stereo not drawn)	0	6	-4	32*	-4
COc1cc(NC(=O)N2c3ccccc3Sc3ccccc32)c(C(=O)O)cc1OC	0	3	-1	8	50*
C=CCN1C2CCCC1CC(NC(=O)Nc1cccc(C(C)=O)c1)C2 (stereo not drawn)	10	-23	-13	33*	-3
Cc1c(NC(=O)Nc2cccc(C(F)(F)F)c2)sc2nc3n(c(=O)c12)CCC(C)CC3 (stereo not drawn)	0	/	-6	/	/
OCC1(Cc2ccccc2)CCN(C2CCN(c3ccccc3F)CC2)CC1	-1	-15	-30	47*	1
Cc1cc(Br)ccc1NC(=O)CNC(=O)COc1ccccc1C	0	-13	-14	32*	-5
CC(=O)Nc1ccc(S(=O)(=O)N2CCCN(S(=O)(=O)c3ccc(NC(C)=O)cc3)CC2)cc1	0	7	5	3	0
COc1ccc(CNC(=O)Nc2nc(C(N)CCc3ccccc3)cs2)cc1 (stereo not drawn)	/	-4	/	/	2
Cc1ccc(C(=O)Nc2cccc3[nH]c(C(F)(F)F)nc23)cc1	1	-9	2	34*	3
Cc1ccc(Oc2nc(-c3ccccc3)ncc2S(=O)(=O)c2ccc(C)cc2)cc1	-1	0	2	40*	0
O=c1ccc2ccccc2c2ccccc12	/	-13	/	/	-7
O=C1NC(c2cccs2)Nc2ccccc21 (stereo not drawn)	-2	-23	7	1	-3
O=C(NCCN1CCc2ccccc2C1)C1CC(=O)N(C2CCCC2)C1 (stereo not drawn)	1	-28	14	33*	-2
Nc1nnc(SCC(=O)NNC(=O)c2ccccc2)s1	0	-9	-7	37*	-5
COc1cc(C(=O)Nc2ccc(S(=O)(=O)NC(C)C)cc2)cc(OC)c1OC	0	-6	0	31*	2
O=C(c1ccc(F)cc1)N1CCC(c2nc(-c3ccc(S(=O)(=O)N4CCCC4)cc3)no2)CC1	0	/	5	/	/
CSCCC(C(=O)N(C)CC(=O)Nc1cccc(F)c1)N1C(=O)c2ccccc2C1=O (stereo not drawn)	0	-1	5	-10	-1
Fc1ccc(CN2CCCCCC2)c(F)c1	0	-22	-3	7	-1

Source: PubChem BioAssay
